Test results from PubChem BioAssay (NCI).
This is part of a sample that, as a whole, favours compounds with a hit. Of some 79,000 tested, about 15% had one in any assay. The source made the active and inactive calls. Rule as the data show it: active = growth inhibition above about 70%; inactive = the rest.

Columns and labels:
[1] = NCI Yeast Anticancer Drug Screen. Data for the rad52 strain (AID 147);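 also: 0% = growth of vehicle-treated control cultures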; settings: S. cerevisiae rad52 mutant growth inhibition, active compounds read high
How it was run: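 Genetically altered yeast (DNA damage repair defect) treated with compound; inhibition calculated relative to vehicle.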

[2] = NCI Yeast Anticancer Drug Screen. Data for the wt1 strain (AID 149);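 also: 0% = growth of vehicle-treated wt1 cultures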; settings: S. cerevisiae wt1 strain (SPY 50644) growth inhibition, active compounds read high
How it was run: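 Each compound is tested on wt1 yeast and the loss of growth versus vehicle gives the inhibition value.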

[3] = NCI Yeast Anticancer Drug Screen. Data for the rad50EPP+ strain (AID 151);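 also: 0% = growth of vehicle-treated control cultures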; settings: S. cerevisiae rad50 mutant strain, active compounds read high
How it was run: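 Strain rad50EPP+; compound exposure; % growth inhibition vs vehicle.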

[4] = NCI Yeast Anticancer Drug Screen. Data for the mgt1 strain (AID 153); settings: S. cerevisiae mgt1 mutant growth inhibition, active compounds read high
How it was run: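 Read-out: yeast growth inhibition vs vehicle control. Strain mgt1, drawn from a panel altered in DNA damage repair or cell cycle control.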

[5] = NCI Yeast Anticancer Drug Screen. Data for the rad50 strain (AID 155);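 also: 0% = growth of vehicle-only cultures of the same strain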; settings: S. cerevisiae rad50 strain growth inhibition, active compounds read high
How it was run: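 Vehicle-treated cultures provide the reference for the growth inhibition reported for compound-exposed, repair-deficient yeast.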

[6] = NCI Yeast Anticancer Drug Screen. Data for the mec2-1 strain (AID 157); settings: S. cerevisiae mec2-1 strain, active compounds read high
How it was run: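 Cells of the genetically defined mec2-1 yeast strain are incubated with test compound. Inhibition of growth is calculated against vehicle-treated controls.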

[7] = NCI Yeast Anticancer Drug Screen. Data for the rad14 strain (AID 159);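 also: 0% = growth of vehicle-treated control cultures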; settings: S. cerevisiae rad14 strain growth inhibition, active compounds read high
How it was run: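 Inhibition of growth is reported for a repair-deficient yeast mutant following compound treatment, calculated relative to cultures that received vehicle.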

[8] = NCI Yeast Anticancer Drug Screen. Data for the sgs1 mgt1 strain (AID 161);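 also: 0% = growth of cultures given vehicle only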; settings: S. cerevisiae sgs1 mgt1 strain, active compounds read high
How it was run: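 Test agents were incubated with a DNA-repair-mutant yeast strain. Growth was then read and compared against vehicle-treated controls.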

[9] = NCI Yeast Anticancer Drug Screen. Data for the CLN2oe strain (AID 163);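 also: 0% = growth of vehicle-only control cultures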; settings: S. cerevisiae CLN2oe strain, active compounds read high
How it was run: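 Strain altered in cell-cycle control, incubated with compound; growth compared to solvent-treated controls.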

[10] = NCI Yeast Anticancer Drug Screen. Data for the cln2 rad14 strain (AID 165);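 also: 0% = growth equal to vehicle treated cultures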; settings: S. cerevisiae cln2 rad14 strain, active compounds read high
How it was run: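 The screen exposed genetically defined yeast (cln2 rad14) to test compounds and scored growth inhibition relative to vehicle-treated controls.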

[11] = NCI Yeast Anticancer Drug Screen. Data for the bub3 strain (AID 167); settings: S. cerevisiae bub3 mutant strain, active compounds read high
How it was run: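 Mutant yeast screening strain plus compound; vehicle-treated cultures serve as the 0% inhibition reference.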

[12] = NCI Yeast Anticancer Drug Screen. Data for the wt2 strain (AID 169); settings: S. cerevisiae wt2 strain growth inhibition, active compounds read high
How it was run: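 Steps: yeast strain treated with compound; growth recorded; inhibition calculated relative to cultures given vehicle alone.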

[13] = NCI Yeast Anticancer Drug Screen. Data for the mlh1 strain (AID 171);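 also: 0% = growth of vehicle-treated control cultures of the same strain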; settings: S. cerevisiae mlh1 strain growth inhibition, active compounds read high
How it was run: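 Yeast screen: mutant strain plus compound, growth scored against vehicle control wells.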

[14] = NCI Yeast Anticancer Drug Screen. Data for the sgs1 strain (AID 173);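 also: 0% = growth of vehicle-only control cultures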; settings: S. cerevisiae sgs1 mutant, active compounds read high
How it was run: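 Inhibition of yeast growth served as the measure. The mutant strain was treated with each compound, and growth was normalised to cultures receiving vehicle alone.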

[15] = NCI Yeast Anticancer Drug Screen. Data for the mlh1 rad18 strain (AID 175); settings: S. cerevisiae mlh1 rad18 strain growth inhibition, active compounds read high
How it was run: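 Compound-treated yeast growth, normalised to vehicle controls. Strain bears defined DNA repair mutations.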

[16] = NCI Yeast Anticancer Drug Screen. Data for the rad18 strain (AID 177); settings: S. cerevisiae rad18 mutant growth inhibition, active compounds read high
How it was run: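 Inhibition values reflect reduced yeast growth compared with vehicle-treated controls, using a strain engineered with a DNA damage repair defect.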

[17] = at 5.0 µM (retest, dose inferred, filed as 0.5)
[18] = at 50.0 µM (retest, dose inferred, filed as 5.0)

Measured: growth inhibition

CC[n+]1oc(C(=O)c2ccc(Cl)cc2)c(-c2ccccc2)c1-c1ccccc1.[Cl][Fe]([Cl])([Cl])[Cl]
inactive: [1]; at 1.2 µM 4% | [1]; at 3.7 µM 15% | [1]; at 11.0 µM 32% | [1]; at 33.0 µM 57% | [2]; at 1.2 µM 1% | [2]; at 3.7 µM -1% | [2]; at 11.0 µM 4% | [2]; at 33.0 µM 20% | [2]; at 100.0 µM 54% | [3]; at 1.2 µM 16% | [3]; at 3.7 µM 37% | [4]; at 1.2 µM -2% | [4]; at 3.7 µM -3% | [4]; at 11.0 µM -3% | [4]; at 33.0 µM -1% | [4]; at 100.0 µM 48% | [5]; at 1.2 µM 5% | [5]; at 3.7 µM 8% | [5]; [17] 36% | [5]; at 11.0 µM 41% | [5]; at 33.0 µM 62% | [6]; at 1.2 µM 3% | [6]; at 3.7 µM 1% | [6]; [17] 22% | [6]; at 11.0 µM 11% | [6]; at 33.0 µM 26% | [6]; [18] 57% | [6]; at 100.0 µM 69% | [7]; at 1.2 µM 2% | [7]; at 3.7 µM 6% | [7]; at 11.0 µM 12% | [7]; at 33.0 µM 28% | [7]; at 100.0 µM 57% | [8]; [17] 34% | [9]; at 1.2 µM 0% | [9]; at 3.7 µM 2% | [9]; at 11.0 µM 7% | [9]; at 33.0 µM 23% | [9]; at 100.0 µM 56% | [10]; [17] 17% | [10]; [18] 57% | [10]; at 50.0 µM 68.2% | [11]; at 1.2 µM -5% | [11]; at 3.7 µM -1% | [11]; [17] 13% | [11]; at 11.0 µM 8% | [11]; at 33.0 µM 25% | [11]; at 50.0 µM 67.5% | [11]; at 100.0 µM 65% | [12]; at 1.2 µM 0% | [12]; at 3.7 µM -2% | [12]; at 11.0 µM -3% | [12]; at 33.0 µM 13% | [12]; at 100.0 µM 59% | [13]; at 1.2 µM 4% | [13]; at 3.7 µM 1% | [13]; at 11.0 µM 9% | [13]; at 33.0 µM 31% | [14]; at 1.2 µM 0% | [14]; at 3.7 µM -1% | [14]; at 11.0 µM 18% | [14]; at 33.0 µM 59% | [15]; [17] 27% | [16]; at 1.2 µM 4% | [16]; at 3.7 µM 7% | [16]; at 11.0 µM 24% | [16]; at 33.0 µM 49%
active: [1]; at 100.0 µM 75% | [3]; at 11.0 µM 75% | [3]; at 33.0 µM 93% | [3]; at 100.0 µM 99% | [5]; [18] 72% | [5]; at 50.0 µM 82% | [5]; at 100.0 µM 77% | [6]; at 50.0 µM 80% | [8]; [18] 79% | [8]; at 50.0 µM 89.3% | [11]; [18] 70% | [13]; at 100.0 µM 74% | [14]; at 100.0 µM 87% | [15]; [18] 78% | [15]; at 50.0 µM 94.2% | [16]; at 100.0 µM 79%
